From PubChem BioAssay (NCATS)
Inconclusive results are not listed. A number with no mark means an inactive call. Activity calls are given as the source filed them. Calls come from the whole dose curve; as a rule, active = well fitted cell-killing curve with a large enough effect in the repeat runs; inconclusive = weak or mixed curves; inactive = flat fitted curve, though single readings scatter.

Assay: qHTS assay for small molecule agonists of the antioxidant response element (ARE) signaling pathway measured by Nrf2-dependant transcriptional activity - cell viability counter screen (AID 720653)
Conditions: ARE-bla HepG2 viability, CellTiter-Glo ATP luminescence, 16 h; max response: hits give low values
Method in brief: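 Cytotoxicity counter screen: intracellular ATP quantified by CellTiter-Glo luminescence in the same ARE-bla HepG2 plates, after 16 h compound exposure and a 2 h beta-lactamase substrate step.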
% is set by controls: 0 for no effect and ±100 for the full control effect; potency is the fitted concentration of half-maximal effect.

Q: Which max response does the source give for `O=C(O)COc1ccc(Cl)cc1` here?
A: The max response was 1.53%.

Q: With `CCC(CC)Nc1c([N+](=O)[O-])cc(C)c(C)c1[N+](=O)[O-]` as the molecule, how does the max response read?
A: The max response was -7.95%.

Q: For `C[Si](Cn1cncn1)(c1ccc(F)cc1)c1ccc(F)cc1`, which max response is on record?
A: The max response was -21.1%.

Q: With `C1=Cc2cccc3cccc1c23` as the molecule, how does the max response read?
A: Its max response is -6.24%.

Q: With `CC/C(=C(\c1ccccc1)c1ccc(OCCN(C)C)cc1)c1ccc(O)cc1` as the molecule, how does the Potency read?
A: Its Potency is 70.8 µM (active).

Q: Which max response does the source give for `CCOP(=O)(OCC)Oc1ccc([N+](=O)[O-])cc1` here?
A: Its max response is -9.88%.

Q: Which Potency does the source give for `O=[N+]([O-])c1cc(C(F)(F)F)c(Cl)c([N+](=O)[O-])c1Nc1ncc(C(F)(F)F)cc1Cl` here?
A: Its Potency is 35.5 µM (active).

Q: Which max response does the source give for `[CH3][Sn]([Cl])([Cl])[Cl]` here?
A: Its max response is -16%.

Q: With `CCC[CH2][Sn]([CH2]CCC)([CH2]CCC)[O][Sn]([CH2]CCC)([CH2]CCC)[CH2]CCC` as the molecule, how does the Potency read?
A: Its Potency is 22.4 µM (active).

Q: Which max response does the source give for `CCC(C)(c1ccc(O)cc1)c1ccc(O)cc1` here?
A: Its max response is -14.2%.

Q: Which Potency does the source give for `[Cu+2].[O-]c1cccc2cccnc12.[O-]c1cccc2cccnc12` here?
A: Its Potency is 11.2 µM (active).

Q: For `CCC(C)Nc1c([N+](=O)[O-])cc(C(C)(C)C)cc1[N+](=O)[O-]` (configuration not stated), which max response is on record?
A: The max response was 11%.
